ChEMBL document CHEMBL3433997, “St. Jude Leishmania screening dataset” (2016)

Tests used:
Format in all cases: functional
[1] = biological target: Solute carrier family 2, facilitated glucose transporter member 1 (Homo sapiens) (UniProt P11166); test: ST_JUDE_LEISH: Cytotoxicity at 2uM final concentration against transgenic Leishmania Mexicana promastigotes LmGLUT1 that are glucose transport deficient and complemented with the human glucose transporter GLUT1. Activity is measured by DNA content using SYBR green in vitro
Solute carrier family 2, facilitated glucose transporter member 1 (Homo sapiens), sequence (P11166 whole entry): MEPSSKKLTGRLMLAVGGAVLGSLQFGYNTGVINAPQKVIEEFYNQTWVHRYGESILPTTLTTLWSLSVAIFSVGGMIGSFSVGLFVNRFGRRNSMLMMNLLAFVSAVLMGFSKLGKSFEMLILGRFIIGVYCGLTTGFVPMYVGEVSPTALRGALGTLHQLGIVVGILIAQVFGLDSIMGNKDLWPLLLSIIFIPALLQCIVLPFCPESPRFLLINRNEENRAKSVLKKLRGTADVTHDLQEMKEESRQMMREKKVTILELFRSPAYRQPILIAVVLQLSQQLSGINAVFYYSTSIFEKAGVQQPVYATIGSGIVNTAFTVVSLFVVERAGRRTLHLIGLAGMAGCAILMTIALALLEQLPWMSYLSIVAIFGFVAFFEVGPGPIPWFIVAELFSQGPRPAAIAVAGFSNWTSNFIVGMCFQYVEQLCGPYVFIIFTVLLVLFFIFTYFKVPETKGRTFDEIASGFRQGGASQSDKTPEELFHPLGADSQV

[2] = biological target: Hexose transporter 1 (Plasmodium falciparum) (UniProt O97467); test: ST_JUDE_LEISH: Cytotoxicity at 2uM final concentration against transgenic Leishmania Mexicana promastigotes LmPfHT that are glucose transport deficient and complemented with the Plasmodium falciparum hexose transporter. Activity is measured by DNA content using SYBR green in vitro
[3] = biological target: Glucose transporter (Leishmania mexicana) (UniProt O61059); test: ST_JUDE_LEISH: Cytotoxicity at 2uM final concentration against transgenic Leishmania Mexicana promastigotes LmGT2 that are glucose transport deficient and complemented with the L. Mexicana glucose transporter 2. Activity is measured by DNA content using SYBR green in vitro

SMILES	inhibition [1] [%]	inhibition [2] [%]	inhibition [3] [%]
N=C(N)NN=Cc1cc([N+](=O)[O-])ccc1Sc1ccccc1CO	1.08	1.61	0.68
CC(C)CCNC(=N)Nc1ccc(OCCCCCOc2ccc(NC(=N)NCCC(C)C)cc2)cc1	6.46	3.87	-1.73
CC1(C)N=C(NC(=O)c2cc([N+](=O)[O-])cc([N+](=O)[O-])c2)N=C(N)N1OCc1cccc2ccccc12	-1.97	-0.29	-0.37
CON(CCCN(C)C)C(=N)N	0.55	2.02	0.26
COc1ccccc1-c1csc(C(=O)NC2CCCCN(Cc3ccc(C(C)(C)C)cc3)C2)c1 (stereo unspecified)	2.42	1.58	2.61
CCOc1ccc(-c2cc3nc(C4CCNCC4)c(C(=O)Nc4ccc(C)cc4Cl)cn3n2)cc1	4.75	-0.08	1.29
COCc1ccccc1C(=O)NCCOc1cc(C)cc(C)c1	-0.29	0.17	-0.46
CCN1CCCC1CNC(=O)c1cc2c(-c3ccc(Cl)cc3)nn(C)c2s1 (stereo unspecified)	2.89	5.39	2.6
Cc1cc(NCCc2ccccc2)nc(NC(=N)Nc2ccccc2Cl)n1	9.69	7.74	7.34
COc1ccc(-c2cc(Nc3nc(-c4cccc(Cl)c4)nc4ccccc34)ccn2)cc1	1.11	0.61	-0.05
O=C(Nc1ccc(Cl)c(Cl)c1)N1CCC(NCc2cccc([N+](=O)[O-])c2)CC1	4.54	1.1	3.26
c1nc2nc3c(c(Nc4ccc5c(c4)CCC5)n2n1)CCC3	3.23	-0.85	1.24
CC(C)COc1ccc(Cl)cc1Cc1nc(-c2nc3ccc(CN4CCCCC4)cc3[nH]2)co1	4.83	3.69	2.91
Cc1ccc(/C=C/C(=O)NCCCCCN2CCC(c3c[nH]c4ccccc34)CC2)cc1	5.46	5.57	3.18
COc1ccc(CNC2Cc3ccccc3C2)cc1-c1cccc(S(=O)(=O)NCCN2CCCC2)c1	4.54	1.69	3.08
N=C(N)NN=CC(=O)Nc1ccc(Cl)cc1	7.68	11.3	8.24
Cc1cccc2nc(-c3cccc(-c4ccc(C(=O)NCc5ccccc5S(C)(=O)=O)cc4)c3)[nH]c12	4.92	3.13	2.53
O=c1cc(NCCCNCc2ccc3c(c2)OC(F)(F)O3)[nH]c2ccccc12	-0.44	0.16	-1.35
N#Cc1cccc(-c2nc(NCc3cccc(C(F)(F)F)c3)nn2-c2cccc(C(F)(F)F)c2)c1	1.68	-0.35	-0.56
CC1(C)NC(N)=NC(=N)N1OCc1ccc2ccccc2c1CON1C(=N)N=C(N)NC1(C)C	3.58	2.14	3.06
CC[C@H](C)CNC(=O)c1cncc(-c2ccc(CNCCOc3ccccc3)cc2)c1	1.83	2.11	1.09
O=C(Nc1ccccc1F)N(CCCn1ccnc1)Cc1csc(-c2ccc(CNCc3ccccc3)cc2)n1	-0.67	0.06	3.14
CCN(CCCN1CCCCC1)c1cc(C)nc(Nc2ccc(OC)cc2)n1	-2.3	-1.06	-1.02
Cc1ccc(C(=O)Nc2cc(C(F)(F)F)cc(C(F)(F)F)c2)cc1[N+](=O)[O-]	9.19	12.4	7.77

SMILES	inhibition [1] [%]	inhibition [2] [%]	inhibition [3] [%]
Cc1cc(NCCc2ccccc2)nc(NC(=N)Nc2cccc([N+](=O)[O-])c2)n1	11.1	10.5	5.24
O=C(Nc1ccc(C(=O)OCC2CCCN3CCCCC23)cc1)c1ccc([N+](=O)[O-])cc1 (stereo unspecified)	-1.57	0.57	0.99
Cc1nnc2c(N(C(=O)NCCc3ccccc3)C(=O)NCCc3ccccc3)cc3cc(Cl)ccc3n12	11.2	10.1	8.99
O=C(C=Cc1ccc(F)cc1)N1CCN(S(=O)(=O)c2ccc(Cl)cc2)CC1	0.4	-1.62	4.67
COc1ccc2nc3cc(Cl)ccc3c(Nc3ccc(Oc4ccc(Nc5c6ccc(Cl)cc6nc6ccc(OC)cc56)cc4)cc3)c2c1	1.15	1.19	1.3
c1cncc(Oc2ccc(Nc3ccnc4cc(-c5cccc(CN6CCCCC6)c5)ccc34)cc2)c1	3.68	2.51	2.68
CCC(=C(CC)c1ccc(O)c(CNC2CCCCC2)c1)c1ccc(O)c(CNC2CCCCC2)c1	23.6	8.98	-1.26
CCCc1nc2c(N3CC(NC(=O)/C=C/c4ccccc4)C3)cccc2n1C1CC1	9	7.28	8.19
N=C(N)Nc1nc(-c2cccc(NC(=O)NCC(c3ccccc3)c3ccccc3)c2)cs1	0.2	2.14	0.5
COc1ccc(NC(=O)[C@H](Cc2ccccc2)Nc2cc(C)nc(NCCc3ccccn3)n2)cc1	4.73	5.3	-0.86
COc1cc2nc(NCCn3cccn3)nc(NCCc3ccccc3)c2cc1OC	7.22	3.02	6.96
O=C(NCc1cccc2ccccc12)C1CCCN(C(=O)c2ccc(O)c(-c3ccc(Cl)c(Cl)c3)c2)C1 (stereo unspecified)	1.68	1.11	1.88
Cc1ccccc1C1CCN(c2ccc(C(=O)Nc3ccccc3)cn2)CC1	-0.55	-0.98	-5.64
O=C(NC1CCCCC1)N(Cc1ccc(-c2cccc(CNCc3ccc4c(c3)OCO4)c2)cc1)C1CCN(Cc2ccccc2)CC1	2.19	1.74	0.81
CN1CCCN(Cc2ccc(-c3cccc(NC(=O)c4cccc(C#N)c4)c3)cc2)CC1	8.55	4.85	5.62
COc1ccc2nccc([C@@H](O)CN3CCC(NCc4cc5c(F)ccc(F)c5[nH]4)CC3)c2c1	21.9	29.8	2.77
CC(CCc1ccccc1)NCC(O)c1ccc2c3c(cccc13)C(=O)N2C (stereo unspecified)	1.56	0.34	-0.76
COc1cc2c(cc1OC)CC(NCCCCCCNCCc1ccc(Cl)cc1)CC2 (stereo unspecified)	0.92	-1.16	0.76
Oc1ccc2ccccc2c1CNC1CCCCCC1	0.85	1.51	1.96
CN(C)S(=O)(=O)c1ccc(C(=O)N(c2nc(-c3ccccc3)cs2)C2CCCCC2)cc1	3.2	3.31	2.06
O=C1COc2ccc(CNC3CCC(O)(CCc4ccnc5cc6c(cc45)OCCO6)CC3)nc2N1 (stereo unspecified)	3.59	3.14	2.8
CCCc1nc2c(N3CCCN(C(=O)NC4CCCCC4)CC3)cccc2n1Cc1ccccn1	-2	-1.61	-1.29
COc1ccc(CCNCC(O)c2cccc(Br)c2)c(Cl)c1OC (stereo unspecified)	-3.38	-1.73	-3.62
CN1CCCC(CN2CCN(Cc3ccc(-c4cccc(-c5nc6cc(F)ccc6[nH]5)c4)cc3)CC2)C1 (stereo unspecified)	-0.56	1.31	2.3

SMILES	inhibition [1] [%]	inhibition [2] [%]	inhibition [3] [%]
O=C(NC1CCN(CCN2CCC(c3c[nH]c4ccccc34)CC2)CC1)c1ccc(-c2ccc(C(F)(F)F)cc2)cc1	59	19.8	30.2
CCCCCN1CCCC(NS(=O)(=O)c2cccc(C(=O)Nc3cccc(C(F)(F)F)c3)c2)C1 (stereo unspecified)	-0.69	-0.64	-2.02
CN1CCC(C(=O)N(Cc2ccc(-c3ccc(CNCCc4ccccc4)cn3)cc2)C2CCN(Cc3ccccc3)CC2)CC1	0.71	1.1	-0.74
CCC(=O)N1CCc2cc(Br)cc(S(=O)(=O)N3CC(C)CC(C)C3)c21 (stereo unspecified)	5.05	3.54	3.73
Cn1ccnc1S(=O)(=O)CCNCc1ccc(-c2ccc3ncnc(Nc4ccc(OCc5cccc(F)c5)c(Cl)c4)c3c2)o1	3.08	6.11	0.71
O=C(N[C@H]1CCN(Cc2ccc(OCCN3CCCC3)c3ccccc23)C1)c1ccc(Cl)c(Cl)c1	1.59	2.72	-2.78
Cc1cc(-c2ccc(Cl)cc2)c2c(N)c(C(=O)Nc3ccc(F)cc3)sc2n1	0.19	-2.52	0.35
Clc1ccc(-c2ccc(CNCCCN3CCCC3)cc2)cc1	4.04	3.04	3.65
COc1ccccc1Cn1ccnc1SCC(=O)Nc1cc(C(F)(F)F)ccc1Cl	-2.21	-2.15	-1.55
Nc1nccc2ccc(-c3ccc(Oc4ccccc4)cc3)cc12	14.9	15.8	12.2
O=C(Nc1cncc(NC(=O)c2ccc(Cl)c(Cl)c2)c1)c1ccc(Cl)c(Cl)c1	2.62	2.96	-0.68
COCCn1c(-c2nc(-c3ccc(F)cc3)cnc2N)nc2ccccc21	0.54	-2.08	-0.94
Cn1cncc1C(=O)NC1CCN(c2ccnc(Nc3ccc(F)cc3)n2)C1 (stereo unspecified)	0.07	-0.1	0.61
CCCCCCCN1CC[C@@H](CCCc2ccnc3ccc(OC)cc23)[C@@H](CCN)C1	3.03	2.34	0.84
Oc1ccc(CCNc2nc(NCc3ccccc3-c3ccc(C(F)(F)F)cc3)nc(N3CCNCC3)n2)cc1	1.66	-2.19	1.94
O=C(Nc1ccc(Cl)cc1)Nc1ccc(OCC(O)CN2CCCCC2)cc1 (stereo unspecified)	7.33	8.27	7.64
Cc1noc(C)c1-c1cccc(CNCc2cccc(-c3cccc(-c4nc5ccccc5[nH]4)c3)c2)c1	0.14	1.29	0.09
c1ccc(CN2CCN(CCNc3c4ccccc4nc4ccccc34)CC2)cc1	13.5	10.9	12.9
c1ccc(CNCc2ccc(-c3cccc(-c4nc5ccccc5[nH]4)c3)cc2)cc1	-1.6	-1.2	-1.62
NC1=NC(c2ccccc2)N(c2ccccc2)C(N)=N1 (stereo unspecified)	1.99	-4.07	-0.58
Nc1nonc1-c1nc2c(-c3cccc(Cl)c3)nccc2n1CCCNC(=O)Cc1ccc(Cl)cc1	0.7	0.77	0.42
Cc1cc(=NN=Cc2ccc(Cl)cc2)c2ccccc2[nH]1	4.28	6.86	3.97
CC(=O)Nc1cccc(CN(Cc2ccc(-c3ccc(CNCc4cccnc4)cn3)cc2)C(=O)Cc2cccnc2)c1	14.6	10.7	14
COc1ccc(Nc2nc(NC3CCN(C)CC3)cc(-c3ccc(OC)cc3)n2)cc1	2.07	2.61	2.87
